# In the supplement of paper PMC8728848:
# This is one part of a sample in which the strongest signals are shown more often than they occur.
# B1: mCC1-Hexahis-Precomplexed (Mus musculus), P31809 (protein)
# chain: MELASAHLHKGQVPWGGLLLTASLLASWSPATTAEVTIEAVPPQVAEDNNVLLLVHNLPLALGAFAWYKGNTTAIDKEIARFVPNSNMNFTGQAYSGREIIYSNGSLLFQMITMKDMGVYTLDMTDENYRRTQATVRFHVHPILLKPNITSNNSNPVEGDDSVSLTCDSYTDPDNINYLWSRNGESLSEGDRLKLSEGNRTLTLLNVTRNDTGPYVCETRNPVSVNRSDPFSLNIIYGPDTPIISPSDIYLHPGSNLNLSCHAASNPPAQYFWLINEKPHASSQELFIPNITTNNSGTYTCFVNNSVTGLSRTTVKNITVLEPVTQPFLQVTNTTVKELDSVTLTCLSNDIGANIQWLFNSQSLQLTERMTLSQNNSILRIDPIKREDAGEYQCEISNPVSVRRSNSIKLDIIFDPTQGGLSDGHHHHHH
# Legend:
# Test in all cases: glycan array binding signal (z-score within array); higher = stronger binding
# Settings in all cases: glycan notation: IUPAC condensed, linker removed
# [1] = target: Fuc(a1-2)Gal(b1-4)GlcNAc(b1-3)[Fuc(a1-3)[Gal(b1-4)]GlcNAc(b1-6)]Gal(b1-4)Glc
# In short: (§1)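 Glycan array binding is given as a within-array Z-score, which can be read as non-binding when negative. The arrays, 3228 of them, came from the Consortium for Functional Glycomics database and were retained only where the protein sequence was available. Z-scores were averaged across arrays of the same protein sequence at different concentrations or buffers and across linkers.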
# [2] = target: Fuc(a1-2)Gal(b1-4)[Fuc(a1-3)]GlcNAc(b1-3)Gal(b1-4)[Fuc(a1-3)]GlcNAc(b1-3)Gal(b1-4)[Fuc(a1-3)]GlcNAc
# In short: as §1
# [3] = target: Fuc(a1-2)[Gal(a1-3)]Gal(b1-3)GlcNAc(b1-6)GalNAc
# In short: as §1
# [4] = target: Fuc(a1-2)[GalNAc(a1-3)]Gal(b1-4)[Fuc(a1-3)]GlcNAc
# In short: as §1
# [5] = target: Fuc(a1-3)[Gal(b1-4)]GlcNAc(b1-6)GalNAc
# In short: as §1
# [6] = target: Fuc(a1-3)[GalNAc(b1-4)]GlcNAc6S
# In short: as §1
# [7] = target: Gal(a1-3)Gal(b1-3)GlcNAc(b1-2)Man(a1-3)[Gal(a1-3)Gal(b1-3)GlcNAc(b1-2)Man(a1-6)]Man(b1-4)GlcNAc(b1-4)GlcNAc
# In short: as §1
# Gal(a1-4)Gal(b1-4)GlcNAc = target: Gal(a1-4)Gal(b1-4)GlcNAc
# In short: as §1
# [8] = target: Gal(b1-3)GalNAc(a1-3)[Fuc(a1-2)]Gal(b1-4)GlcNAc
# In short: as §1
# [9] = target: Gal(b1-3)GlcNAc(b1-2)[Gal(b1-3)GlcNAc(b1-6)]Man(a1-6)[Gal(b1-3)GlcNAc(b1-2)Man(a1-3)]Man(b1-4)GlcNAc(b1-4)GlcNAc
# In short: as §1
# [10] = target: Gal(b1-3)[Fuc(a1-4)]GlcNAc(b1-3)Gal(b1-4)[Fuc(a1-3)]GlcNAc
# In short: as §1
# [11] = target: Gal(b1-4)GlcNAc(b1-2)[Gal(b1-4)GlcNAc(b1-4)]Man(a1-3)[Gal(b1-4)GlcNAc(b1-2)[Gal(b1-4)GlcNAc(b1-6)]Man(a1-6)]Man(b1-4)GlcNAc(b1-4)GlcNAc
# In short: as §1
# [12] = target: Gal(b1-4)GlcNAc(b1-3)Gal(b1-3)GalNAc
# In short: as §1
# [13] = target: Gal(b1-4)GlcNAc(b1-3)Gal(b1-4)GlcNAc(b1-2)Man(a1-3)[Gal(b1-4)GlcNAc(b1-3)Gal(b1-4)GlcNAc(b1-2)Man(a1-6)]Man(b1-4)GlcNAc(b1-4)GlcNAc
# In short: as §1
# [14] = target: Gal(b1-4)GlcNAc(b1-3)Gal(b1-4)GlcNAc(b1-3)Gal(b1-4)GlcNAc(b1-2)Man(a1-3)[Gal(b1-4)GlcNAc(b1-3)Gal(b1-4)GlcNAc(b1-3)Gal(b1-4)GlcNAc(b1-2)Man(a1-6)]Man(b1-4)GlcNAc(b1-4)GlcNAc
# In short: as §1
# [15] = target: Gal(b1-4)GlcNAc(b1-3)Gal(b1-4)GlcNAc(b1-3)GalNAc
# In short: as §1
# [16] = target: Gal(b1-4)GlcNAc(b1-3)Gal(b1-4)GlcNAc(b1-3)[Gal(b1-4)GlcNAc(b1-3)Gal(b1-4)GlcNAc(b1-6)]GalNAc
# In short: as §1
# [17] = target: Gal(b1-4)GlcNAc(b1-3)Gal(b1-4)GlcNAc(b1-6)[Gal(b1-3)]GalNAc
# In short: as §1
# Gal3S(b1-4)Glc = target: Gal3S(b1-4)Glc
# In short: as §1
# [18] = target: Gal3S(b1-4)[Fuc(a1-3)]Glc6S
# In short: as §1
# GalNAc(b1-4)GlcNAc6S = target: GalNAc(b1-4)GlcNAc6S
# In short: as §1
# GalNAc3S(b1-4)GlcNAc3S = target: GalNAc3S(b1-4)GlcNAc3S
# In short: as §1
# GlcA(b1-6)Gal = target: GlcA(b1-6)Gal
# In short: as §1
# [19] = target: GlcA3S(b1-3)Gal(b1-4)GlcNAc(b1-3)Gal(b1-4)Glc
# In short: as §1
# GlcNAc(b1-3)Gal(b1-4)Glc = target: GlcNAc(b1-3)Gal(b1-4)Glc
# In short: as §1
# [20] = target: GlcNAc(b1-3)Gal(b1-4)GlcNAc
# In short: as §1
# [21] = target: GlcNAc(b1-3)Gal(b1-4)GlcNAc(b1-2)Man(a1-3)[GlcNAc(b1-3)Gal(b1-4)GlcNAc(b1-2)Man(a1-6)]Man(b1-4)GlcNAc(b1-4)GlcNAc
# In short: as §1
# [22] = target: Kdn(a2-3)Gal(b1-4)[Fuc(a1-3)]GlcNAc
# In short: as §1
# Man(a1-2)Man(a1-3)Man = target: Man(a1-2)Man(a1-3)Man
# In short: as §1
# [23] = target: Man(a1-3)[Man(a1-6)]Man(a1-6)[Man(a1-2)Man(a1-3)]Man(b1-4)GlcNAc(b1-4)GlcNAc
# In short: as §1
# [24] = target: Man(a1-3)[Man(a1-6)]Man(a1-6)[Man(a1-3)]Man(b1-4)GlcNAc(b1-4)GlcNAc
# In short: as §1
# [25] = target: Neu5Ac(a2-3)Gal(b1-4)GlcNAc(b1-2)[Neu5Ac(a2-3)Gal(b1-4)GlcNAc(b1-6)]Man(a1-6)[Neu5Ac(a2-3)Gal(b1-4)GlcNAc(b1-2)Man(a1-3)][GlcNAc(b1-4)]Man(b1-4)GlcNAc(b1-4)GlcNAc
# In short: as §1
# [26] = target: Neu5Ac(a2-3)Gal(b1-4)GlcNAc(b1-3)Gal(b1-4)GlcNAc(b1-2)Man(a1-3)[Neu5Ac(a2-3)Gal(b1-4)GlcNAc(b1-3)Gal(b1-4)GlcNAc(b1-2)Man(a1-6)]Man(b1-4)GlcNAc(b1-4)GlcNAc
# In short: as §1
# [27] = target: Neu5Ac(a2-3)Gal(b1-4)GlcNAc(b1-3)Gal(b1-4)GlcNAc(b1-3)Gal(b1-4)GlcNAc(b1-2)Man(a1-3)[Neu5Ac(a2-3)Gal(b1-4)GlcNAc(b1-3)Gal(b1-4)GlcNAc(b1-3)Gal(b1-4)GlcNAc(b1-2)Man(a1-6)]GalNAc
# In short: as §1
# [28] = target: Neu5Ac(a2-3)Gal(b1-4)GlcNAc(b1-3)Gal(b1-4)GlcNAc(b1-3)GalNAc
# In short: as §1
# [29] = target: Neu5Ac(a2-3)[GalNAc(b1-4)]Gal(b1-4)GlcNAc(b1-3)GalNAc
# In short: as §1
# [30] = target: Neu5Ac(a2-6)Gal(b1-4)GlcNAc(b1-3)Gal(b1-4)GlcNAc(b1-3)Gal(b1-4)GlcNAc(b1-2)Man(a1-3)[Neu5Ac(a2-6)Gal(b1-4)GlcNAc(b1-3)Gal(b1-4)GlcNAc(b1-3)Gal(b1-4)GlcNAc(b1-2)Man(a1-6)]GalNAc
# In short: as §1
# [31] = target: Neu5Ac(a2-6)Gal(b1-4)GlcNAc(b1-3)Gal(b1-4)GlcNAc(b1-3)[Neu5Ac(a2-6)Gal(b1-4)GlcNAc(b1-3)Gal(b1-4)GlcNAc(b1-6)]GalNAc
# In short: as §1
# [32] = target: Neu5Ac(a2-6)Gal(b1-4)GlcNAc(b1-3)Gal(b1-4)[Fuc(a1-3)]GlcNAc(b1-3)Gal(b1-4)[Fuc(a1-3)]GlcNAc
# In short: as §1
# Neu5Ac(a2-6)GalNAc = target: Neu5Ac(a2-6)GalNAc
# In short: as §1
binder,measurement,setting,value
B1,glycan array binding signal (z-score),[1],-0.163
same,glycan array binding signal (z-score),[2],-0.097
same,glycan array binding signal (z-score),[3],-0.18
same,glycan array binding signal (z-score),[4],0.277
same,glycan array binding signal (z-score),[5],-0.024
same,glycan array binding signal (z-score),[6],-0.231
same,glycan array binding signal (z-score),[7],-0.189
same,glycan array binding signal (z-score),Gal(a1-4)Gal(b1-4)GlcNAc,-0.227
same,glycan array binding signal (z-score),[8],-0.191
same,glycan array binding signal (z-score),[9],-0.273
same,glycan array binding signal (z-score),[10],-0.217
same,glycan array binding signal (z-score),[11],-0.217
same,glycan array binding signal (z-score),[12],-0.158
same,glycan array binding signal (z-score),[13],3.85
same,glycan array binding signal (z-score),[14],4.96
same,glycan array binding signal (z-score),[15],6.28
same,glycan array binding signal (z-score),[16],4.46
same,glycan array binding signal (z-score),[17],5.01
same,glycan array binding signal (z-score),Gal3S(b1-4)Glc,-0.25
same,glycan array binding signal (z-score),[18],-0.049
same,glycan array binding signal (z-score),GalNAc(b1-4)GlcNAc6S,-0.282
same,glycan array binding signal (z-score),GalNAc3S(b1-4)GlcNAc3S,-0.065
same,glycan array binding signal (z-score),GlcA(b1-6)Gal,-0.12
same,glycan array binding signal (z-score),[19],-0.235
same,glycan array binding signal (z-score),GlcNAc(b1-3)Gal(b1-4)Glc,-0.227
same,glycan array binding signal (z-score),[20],-0.246
same,glycan array binding signal (z-score),[21],-0.184
same,glycan array binding signal (z-score),[22],-0.169
same,glycan array binding signal (z-score),Man(a1-2)Man(a1-3)Man,-0.152
same,glycan array binding signal (z-score),[23],4.18
same,glycan array binding signal (z-score),[24],-0.197
same,glycan array binding signal (z-score),[25],-0.045
same,glycan array binding signal (z-score),[26],7.65
same,glycan array binding signal (z-score),[27],7.6
same,glycan array binding signal (z-score),[28],-0.119
same,glycan array binding signal (z-score),[29],3.55
same,glycan array binding signal (z-score),[30],4.99
same,glycan array binding signal (z-score),[31],9.54
same,glycan array binding signal (z-score),[32],-0.116
same,glycan array binding signal (z-score),Neu5Ac(a2-6)GalNAc,-0.234
